Measurements: PubChem BioAssay (EPA / NIEHS)
“And” between values parts separate entries of the source, which are not always exact repeats. Equal values may be shown once. Where a structure was tested more than once in an assay, its records may differ in their call. The source made the active and inactive calls. How the source made its calls: active means hit-call score of the fitted dose curve at least 0.9, where 1 is the maximum; inactive means score below 0.9.

Read-out: CD40, CD40 (gene 958)
Assay: BSK_LPS_CD40: BioMAP Diversity Plus: LPS Assay for CD40 Biomarker Activity (AID 2283076)
Conditions: primary human HUVEC with PBMC; actives raise or lower the signal
Summary of the method: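 ELISA readout of CD40 in HUVEC/PBMC co-culture (BSK_LPS system), 24 h post-dosing; bidirectional curve fit, DMSO baseline; parallel SRB total-protein staining for cytotoxicity.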

AC50, active:
C=CC(=O)OCC(Br)CBr (stereo not drawn) 15.6 µM
O=C(Nc1ccccc1SSc1ccccc1NC(=O)c1ccccc1)c1ccccc1 4.75 µM
CCCCC(CC)COC(=O)c1ccccc1O (stereo not drawn) 18.6 µM
C#CC1(O)CC[C@H]2[C@@H]3CCC4=CCCC[C@@H]4[C@H]3CC[C@@]21C (stereo partly drawn) 20 µM
O=C(Cl)c1cc(C(=O)Cl)cc(C(=O)Cl)c1 15.2 µM
CCCCCCCCCCCCCCCC[N+](C)(C)CC 3.07 µM
CN1C(=O)N(C)C(O)C1O (stereo not drawn) 1.5 µM
Nc1ccc(N)c(Cl)c1 3.22 µM and 2.55 µM
CCCCC/C=C\C/C=C\CCCCCCCC(=O)OC 20 µM

outcome, inactive:
CCOc1nc(F)cc2nc(S(=O)(=O)Nc3c(Cl)cccc3C(=O)OC)nn12
N#[N+]c1ccc2c(S(=O)(=O)[O-])cccc2c1O
COCc1c(C(C)C)nc(C(C)C)c(/C=C/[C@@H](O)C[C@@H](O)CC(=O)O)c1-c1ccc(F)cc1
O=C1CCCN1CCO
CC1OC1C1CCC2(C)OC2C1 (stereo not drawn)
CCO[Si](C)(OCC)OCC
C=CCOCC(O)CCl (stereo not drawn)
CN1C(=O)N(C)C(O)C1O (stereo not drawn)
CCCCNc1ccc(NCCCC)c2c1C(=O)c1ccccc1C2=O
C=C[Si](OC(C)=O)(OC(C)=O)OC(C)=O
O=Nc1ccc(O)cc1
C=CCOc1c(Br)cc(Br)cc1Br
CCCCCCCCc1ccc(Nc2ccc(CCCCCCCC)cc2)cc1
C=CC=CC=CCCCCC
